In the library only some 1.8% were active in any assay of this set; here they are far more common.
EP2 mod: EP2 receptor (human) modulation; EP2-expressing cells, cAMP HTRF FRET, PGE2 co-stimulation; induction, % at 25 µM; 260,000 tested, 0.83% active;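 active = compounds whose cAMP rise, as percent of the full-agonist control response, exceeds 60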;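 note: rat C6 glioma line stably carrying human EP2 under a CMV promoter; the protocol text gives 20 µM as final concentration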
eIF4E-4G inh: eIF4E/eIF4G interaction inhibition in translation initiation; 220,000 tested, 0.37% active; AID 782; inhibition, % at 21.7 µM; TR-FRET eIF4E-eIF4GI(517-606) binding, 2 h;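 active = inhibition above about 30%, limit read from the data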
PERK inh: blocks human PERK kinase; Q9NZJ5; CHO PERK-DD fusion, SEAP luminescence translation reporter; inhibition, % at 5.6 µM; 220,000 tested, 0.17% active; AID 1416;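 active = inhibition above the mean inhibition of all tested compounds plus 3 SD, set separately per screening campaign, cut at about 2.9% in these data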;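 note: PERK kinase domain activated by AP20187 dimerizer at 100 nM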
EP2 antag: inhibitors of human EP2 prostaglandin E2 receptor; 260,000 tested, 0.52% active; inhibition, % at 25 µM; C6 glioma cells expressing human EP2, cAMP TR-FRET; cells stimulated with saturating PGE2;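 active = percent inhibition above 40 after rounding to a whole number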;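 note: rat C6 glioma host cells with rolipram phosphodiesterase inhibitor present; the protocol text gives 20 µM as final concentration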
A number is an active result; [ ] = dose if it differs, or a comment.

How did C[C@@H]1CC[C@@]2(OC1)OC1C(O)C3C4CC[C@H]5C[C@H](O[C@@H]6O[C@H](CO)[C@H](O[C@@H]7O[C@H](CO)[C@@H](O)[C@H](O[C@@H]8OC[C@@H](O)[C@H](O)[C@H]8O)[C@H]7O[C@@H]7O[C@H](CO)[C@H](O)[C@H](O[C@@H]8O[C@H](CO)[C@@H](O)[C@H](O)[C@H]8O)[C@H]7O)[C@H](O)[C@H]6O)[C@H](O)C[C@]5(C)C4CC[C@]3(C)C1[C@@H]2C (stereo not given in full) do in these assays?
EP2 mod: inactive; EP2 antag: 116

How did C[C@H]1O[C@@H](O[C@H]2[C@@H](O)C[C@H](O[C@H]3[C@@H](O)C[C@H](O[C@H]4CC[C@]5(C)C6CC[C@]7(C)[C@@H](C8=CC(=O)OC8)CC[C@]7(O)C6CC[C@@H]5C4)O[C@@H]3C)O[C@@H]2C)C[C@H](O)[C@@H]1O (stereo not given in full) do in these assays?
EP2 mod: inactive; EP2 antag: inactive

Results for CC(C)[C@H]1CN(Cc2ccco2)CCN1C(=O)Cc1nn(C(C)C)c(=O)c2ccccc12 ?
EP2 mod: inactive

How did O=C(O)CCC(=O)NCCC1=c2ccccc2=N/C1=C\c1c(O)n(Cc2ccc(F)cc2)c(=S)[nH]c1=O do in these assays?
EP2 mod: inactive; eIF4E-4G inh: 60; PERK inh: inactive; EP2 antag: inactive

What do the screens show for `C#CCOc1cccc(CN2C3CCC2CC(O)(c2ccc(F)cc2)C3)c1` (stereo not given)?
EP2 mod: inactive; EP2 antag: inactive

How did N[C@H](Cc1ccc2oc3cc(=O)c4ccccc4c-3nc2c1)C(=O)O do in these assays?
EP2 mod: inactive; EP2 antag: 68

What do the screens show for `C=C(c1ccccc1)P(=O)(O)O`?
EP2 mod: inactive; eIF4E-4G inh: inactive; PERK inh: inactive; EP2 antag: inactive

Results for CNc1ccc2oc(C[C@H]3O[C@@]4(CC[C@H]3C)O[C@H]([C@H](C)C(=O)c3ccc[nH]3)[C@H](C)C[C@H]4C)nc2c1C(=O)O ?
EP2 mod: inactive; eIF4E-4G inh: inactive; EP2 antag: 71

How did CCOC(=O)C1=C(C)OC(N)=C(C#N)C12C(=O)N(Cc1ccccc1)c1ccccc12 (stereo not given) do in these assays?
EP2 mod: inactive; EP2 antag: inactive

How did O=C(c1ccncc1)N1CCN(C2C3CC4CC(C3)CC2C4)CC1 (stereo not given) do in these assays?
EP2 mod: inactive; EP2 antag: inactive

How did N=C(N)SCc1ccc(Cl)c2ccccc12 (tested in a mixture with another compound) do in these assays?
EP2 mod: inactive; EP2 antag: 61

How did N[C@@H](Cc1cc(Br)c(O)c(Br)c1)C(=O)O do in these assays?
EP2 mod: inactive; eIF4E-4G inh: inactive; PERK inh: inactive; EP2 antag: inactive

How did Cn1ccnc1C1(O)CC2CCC(C1)N2CC(=O)Nc1ccc(N2CCCCC2)cc1 (stereo not given) do in these assays?
EP2 mod: inactive

What do the screens show for `CCC(C)NC(=O)CN1C(=O)CN=C(c2ccccc2)c2ccccc21` (stereo not given)?
EP2 mod: inactive; eIF4E-4G inh: inactive; PERK inh: 3.1; EP2 antag: inactive

How did C[C@]12CC[C@H](O[C@@H]3O[C@H](CO)[C@@H](O)[C@H](O)[C@H]3O)C[C@@H]1CC[C@@H]1[C@@H]2CC[C@]2(C)[C@@H](C3=CCOC3=O)CC[C@@]12O do in these assays?
EP2 mod: inactive; EP2 antag: 53

What do the screens show for `C=C(C)c1ccccc1` (tested in a mixture with another compound)?
EP2 mod: inactive; EP2 antag: 55

What do the screens show for `Cc1ccc2c(c1)C(=O)CC1(CCNCC1)O2`?
EP2 mod: inactive; EP2 antag: inactive

How did O=C(N/N=C/c1c(O)n(Cc2ccc(F)cc2)c(=O)[nH]c1=O)c1ccccc1 do in these assays?
EP2 mod: inactive; eIF4E-4G inh: inactive; PERK inh: inactive; EP2 antag: inactive

How did CC(C)CN(CC(C)C)c1ccc(C=C2C(=O)NC(=S)NC2=O)cc1[N+](=O)[O-] do in these assays?
EP2 mod: inactive; eIF4E-4G inh: 62[fluorescence artefact?]; PERK inh: inactive; EP2 antag: inactive

How did CN(C)C(=O)Oc1ccc(Cl)c2ccccc12 do in these assays?
EP2 mod: inactive; eIF4E-4G inh: inactive; PERK inh: inactive; EP2 antag: inactive

What do the screens show for `CN(CCc1ccccc1)Cc1nc2ccccc2c(=O)[nH]1`?
EP2 mod: inactive; EP2 antag: inactive
